About 83,000 compounds went through this panel and 20% of them were active in at least one assay; those are over-represented in the sample as a whole.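 Percent growth is the endpoint: 0 to 100 indicates growth inhibition (40 means 60% inhibition), 0 means no net growth, and negative values indicate cell death.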 Values without a mark were called inactive. Calls of active or inactive are those of the source. Rule for the calls: active = growth percent below 10; inactive = the rest.
What follows are compounds tested on MDA-MB-468 breast (assay: NCI-60 one-dose screen, 48 h (100 = growth as untreated, 0 = no growth, -100 = all killed)). Conditions: 10 µM unless noted.
OC(c1cccc(-n2ccc(C(F)(F)F)n2)c1)c1cnccc1NC1CCCCCC1 (stereo unspecified) was tested, and the growth was -59.4% (active).
CCOc1nc(-c2ccccc2)cc2c(O)c(C(=O)NN)[nH]c(=O)c12 was tested, and the growth was 110%.
CCC(C)C1NC(=O)c2nc(oc2-c2ccccc2)-c2csc(n2)-c2csc(n2)-c2nc(oc2C)-c2coc(n2)CNC(=O)C(C(C)CC)NC1=O (stereo unspecified) was tested, and the growth was -76.9% (active).
With COc1ccc(NC(=O)CSc2oc(-c3ccccc3)nc2S(=O)(=O)c2ccc(Cl)cc2)c(OC)c1 the growth was 57.8%.
CN1CCN(c2ccc(NC(=O)c3cncnc3Nc3ccc(OCc4cccc(F)c4)c(Cl)c3)cc2)CC1 gave a growth of 71.8%.
Oc1ccc(-c2nc(-c3ccc4oc5ccc(-c6[nH]c(-c7ccc(O)cc7)nc6-c6ccccc6)cc5c4c3)c(-c3ccccc3)[nH]2)cc1 was tested, and the growth was 6.14% (active).
With CCOc1ccc(-c2nc3ccc(-c4nc5ccc(N6CCN(C)CC6)cc5[nH]4)cc3[nH]2)cc1 the growth was -85.2% (active).
With Clc1ccc(N2N=C(c3cccc(Nc4ccncc4)c3)CC2c2ccc(Br)cc2)cc1 (stereo unspecified) the growth was -27.1% (active).
CC[C@H](CC[C@@H](C)[C@H]1CC[C@H]2[C@@H]3CC[C@@H]4CC(=O)/C(=C\c5ccncc5)C[C@]4(C)[C@H]3CC[C@]12C)C(C)C gave a growth of 105%.
For c1ccc2cc(C[n+]3ccn(CCCCCCCn4cc[n+](Cc5ccc6ccccc6c5)c4)c3)ccc2c1, the growth was -2.76% (active).
In the case of Cn1c(/C=C(\C#N)c2cccc(C(F)(F)F)c2)nc2c(N3CCOCC3)nc(Cl)nc21, the growth is reported as -40.3% (active).
In the case of N=c1c(S(=O)(=O)c2ccccc2)cc2c(=O)n3ccccc3nc2n1C1CCCC1, the growth is reported as 88.1%.
CCn1cc(C(=O)O)c(=O)c2cc(F)c(N3CCNCC3)cc21 showed a growth of 93.2%.
In the case of O=c1c(/C=C/c2c(O)ccc3ccccc23)nnc2sc(-c3cccc([N+](=O)[O-])c3)nn12, the growth is reported as 40.9%.
Cc1ccc(C(=O)c2ccc(CC(=O)N=Nc3c(O)[nH]c4ccc(Br)cc34)n2C)cc1 showed a growth of 96.6%.
CN(C)c1ccc(/C=N/Nc2nc(N/N=C/c3ccc(N(C)C)cc3)nc(N3CCCCC3)n2)cc1 showed a growth of 36.3%.
For CSc1nc(=O)n(Cc2ccc(F)cc2)c(=O)n1Cc1ccc(C)cc1, the growth was 112%.
With C[C@@H](Oc1ccc(C(=O)NS(=O)(=O)C(C)(C)C)cc1C(F)(F)F)c1ccc(Oc2ccccc2)cn1 the growth was -13.5% (active).
For Oc1ccc(Cl)cc1-c1cc(-c2ccc(Cl)cc2)n[nH]1, the growth was 8.55% (active).
Work on CC(C)(C)OC(=O)N1CCN(S(=O)(=O)/N=C2\NC(=O)NC2=C(Cl)Cl)CC1 yielded a growth of 63.7%.
Cc1cc(N2CCCCC2)nc(N(CCNc2ccnc3cc(Cl)ccc23)Cc2ccccn2)n1 was tested, and the growth was 3.63% (active).
With Cc1ccc(S(=O)(=O)Oc2ccc3c4c(c(=O)oc3c2)CCCCC4)cc1 the growth was 35.5%.
CCNC(=O)Oc1ccc(/C(=C(\C)c2ccccc2)c2ccc(OCCCN(C)C)cc2)cc1 gave a growth of 86.6%.
In the case of O=C(/C=C/c1cc2ccccc2[nH]c1=O)c1ccc(Cl)cc1, the growth is reported as 15.4%.
Work on COc1cc(/C=C\c2cc(/C=C\c3ccc(O)c(OC)c3)n(C(=O)Nc3ccc(C(F)(F)F)cc3)n2)ccc1O yielded a growth of 43.8%.
Work on Cc1ccc(C)n1-c1ccsc1C(=O)NNC(=O)C(Cl)Cl yielded a growth of 103%.
Compound CSc1nc2sc3cccc(Cl)c3n2c(=N)c1C#N has a growth of 90.4%.
CCCCSCC(=O)c1ccccc1 showed a growth of 113%.
CCOC(=O)CSc1nc2sc3c(c2c(=O)n1-c1ccc([N+](=O)[O-])cc1)CCCCC3 showed a growth of 56.6%.
With CN(C)CCOC(=O)Nc1ccccc1Cl the growth was 113%.
Compound COc1ccc(Cn2cc(Cn3cc(C=C4C(=O)NC(=O)NC4=O)c4ccccc43)nn2)cc1 has a growth of 18.5%.
For Cc1nnc(N/N=C/c2ccc([N+](=O)[O-])o2)[nH]c1=O, the growth was 31.2%.
O=C(NCCCN1CCC(N2CCCCC2)CC1)C1=Cc2cc(Br)ccc2OC1 gave a growth of 45.6%.
O=C(Nc1cccc(-n2cc(-c3ccncc3)c(-c3ccc(Cl)c(O)c3)n2)c1)c1ccccc1 showed a growth of 64.1%.
Cc1ncc(CO)c(C(=O)O)c1O gave a growth of 108%.
In the case of O=C(CCN1C(=O)/C(=C/c2ccc(Cl)cc2)SC1=S)NCCCN1CCOCC1, the growth is reported as 100%.

— PubChem BioAssay (NCI)
